Results from PubChem BioAssay (NCI).
The panel holds about 83,000 compounds, 20% with a hit somewhere; the sample as a whole holds those more often.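 Treatment: one concentration, 48 hours, 96-well format. Scoring: percent growth, with anything below 10 considered active.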 Values without a mark were called inactive. Calls of active or inactive are those of the source.

How the values were obtained:
Assay in all cases: NCI-60 one-dose screen, 48 h (100 = growth as untreated, 0 = no growth, -100 = all killed)
SR leukemia = conditions: 10 µM unless noted
RPMI-8226 leukemia = conditions: 10 µM unless noted
OVCAR-8 ovarian = conditions: 10 µM unless noted
OVCAR-5 ovarian = conditions: 10 µM unless noted
OVCAR-4 ovarian = conditions: 10 µM
SK-OV-3 ovarian = conditions: 10 µM unless noted
IGROV1 ovarian = conditions: 10 µM unless noted
OVCAR-3 ovarian = conditions: 10 µM unless noted
HS 578T breast = conditions: 10 µM unless noted
NCI/ADR-RES ovarian = conditions: 10 µM unless noted
BT-549 breast = conditions: 10 µM unless noted
MDA-MB-435 melanoma = conditions: 10 µM unless noted
SW-620 colon = conditions: 10 µM unless noted
MCF7 breast = conditions: 10 µM unless noted
HCT-116 colon = conditions: 10 µM unless noted
HCC-2998 colon = conditions: 10 µM unless noted
KM12 colon = conditions: 10 µM unless noted
T-47D breast = conditions: 10 µM unless noted

Q: What does the source list for `CN(C)c1ccc(N=Nc2ccc3ccccc3c2)cc1`?
A: growth (SR leukemia): 61.8%; growth (RPMI-8226 leukemia): 79.7%; growth (OVCAR-8 ovarian): 98.2%; growth (OVCAR-5 ovarian): 104%; growth (OVCAR-4 ovarian): 76.7%; growth (SK-OV-3 ovarian): 96%; growth (IGROV1 ovarian): 77.8%; growth (OVCAR-3 ovarian): 88.7%; growth (HS 578T breast): 98.4%; growth (NCI/ADR-RES ovarian): 98.1%; growth (BT-549 breast): 101%; growth (MDA-MB-435 melanoma): 101%; growth (SW-620 colon): 96.9%; growth (MCF7 breast): 43.9%; growth (HCT-116 colon): 66%; growth (HCC-2998 colon): 99.8%; growth (KM12 colon): 92.8%

Q: Which results are given for `Cc1ccccc1OC(=O)c1cccc(Cl)c1`?
A: growth (SR leukemia): 97.3%; growth (RPMI-8226 leukemia): 98.8%; growth (OVCAR-8 ovarian): 112%; growth (OVCAR-5 ovarian): 104%; growth (OVCAR-4 ovarian): 112%; growth (SK-OV-3 ovarian): 137%; growth (IGROV1 ovarian): 104%; growth (OVCAR-3 ovarian): 109%; growth (NCI/ADR-RES ovarian): 108%; growth (T-47D breast): 142%; growth (BT-549 breast): 107%; growth (MDA-MB-435 melanoma): 113%; growth (SW-620 colon): 101%; growth (MCF7 breast): 108%; growth (HCT-116 colon): 103%; growth (HCC-2998 colon): 99.8%; growth (KM12 colon): 101%

Q: How did the growth (SR leukemia) turn out when `CCN(CC)CCCC(C)Nc1ccnc2cc(Cl)c(SCc3ccccc3)cc12` (centres undefined) was run?
A: The growth was -42.6% (active).

Q: And the growth (RPMI-8226 leukemia)?
A: Its growth is -36.6% (active).

Q: And the growth (OVCAR-8 ovarian)?
A: The growth was -9.3% (active).

Q: What about the growth (OVCAR-5 ovarian) of the same compound?
A: Its growth is -13.7% (active).

Q: What about the growth (OVCAR-4 ovarian) of the same compound?
A: The growth was 7.81% (active).

Q: And the growth (SK-OV-3 ovarian)?
A: Its growth is -43.1% (active).

Q: What about the growth (IGROV1 ovarian) of the same compound?
A: Its growth is -26.7% (active).

Q: What about the growth (OVCAR-3 ovarian) of the same compound?
A: Its growth is -28.5% (active).

Q: And the growth (NCI/ADR-RES ovarian)?
A: The growth was -18.3% (active).

Q: And the growth (T-47D breast)?
A: Its growth is -58.3% (active).

Q: What about the growth (BT-549 breast) of the same compound?
A: Its growth is -81% (active).

Q: And the growth (MDA-MB-435 melanoma)?
A: Its growth is -71.2% (active).

Q: And the growth (SW-620 colon)?
A: The growth was -85.3% (active).

Q: And the growth (MCF7 breast)?
A: The growth was -49.5% (active).

Q: What about the growth (HCT-116 colon) of the same compound?
A: The growth was -67.8% (active).

Q: And the growth (HCC-2998 colon)?
A: Its growth is -84.1% (active).

Q: And the growth (KM12 colon)?
A: Its growth is -32.4% (active).

Q: With `C=CCCCCCCCCC(=O)OC(C)C` as the compound, how does the growth (SR leukemia) read?
A: Its growth is 89%.

Q: What about the growth (RPMI-8226 leukemia) of the same compound?
A: Its growth is 99.7%.

Q: And the growth (OVCAR-8 ovarian)?
A: The growth was 104%.

Q: And the growth (OVCAR-5 ovarian)?
A: Its growth is 99.2%.

Q: What about the growth (OVCAR-4 ovarian) of the same compound?
A: The growth was 112%.

Q: What about the growth (SK-OV-3 ovarian) of the same compound?
A: The growth was 102%.

Q: What about the growth (IGROV1 ovarian) of the same compound?
A: Its growth is 109%.

Q: What about the growth (OVCAR-3 ovarian) of the same compound?
A: Its growth is 105%.

Q: And the growth (HS 578T breast)?
A: The growth was 93.9%.

Q: And the growth (NCI/ADR-RES ovarian)?
A: The growth was 102%.

Q: And the growth (BT-549 breast)?
A: The growth was 108%.

Q: What about the growth (MDA-MB-435 melanoma) of the same compound?
A: The growth was 111%.

Q: And the growth (SW-620 colon)?
A: Its growth is 96.5%.

Q: What about the growth (MCF7 breast) of the same compound?
A: The growth was 98.2%.

Q: What about the growth (HCT-116 colon) of the same compound?
A: The growth was 97.7%.

Q: And the growth (HCC-2998 colon)?
A: The growth was 112%.

Q: What about the growth (KM12 colon) of the same compound?
A: The growth was 95.3%.

Q: Which results are given for `CCOC(=O)COc1ccc2c(c1)O/C(=C\c1ccc(O)cc1)C2=O`?
A: growth (SR leukemia): 93.8%; growth (RPMI-8226 leukemia): 119%; growth (OVCAR-8 ovarian): 105%; growth (OVCAR-5 ovarian): 102%; growth (OVCAR-4 ovarian): 108%; growth (SK-OV-3 ovarian): 117%; growth (IGROV1 ovarian): 106%; growth (OVCAR-3 ovarian): 106%; growth (NCI/ADR-RES ovarian): 108%; growth (T-47D breast): 99.9%; growth (BT-549 breast): 101%; growth (MDA-MB-435 melanoma): 102%; growth (SW-620 colon): 104%; growth (MCF7 breast): 105%; growth (HCT-116 colon): 105%; growth (HCC-2998 colon): 111%; growth (KM12 colon): 110%

Q: `O=C(Nc1cc(F)cc2cccnc12)c1cnc(N2CCNCC2)cn1` was tested. Which growth (SR leukemia) did it give?
A: The growth was 29.5%.

Q: What about the growth (RPMI-8226 leukemia) of the same compound?
A: Its growth is 93.1%.

Q: And the growth (OVCAR-8 ovarian)?
A: Its growth is 72.4%.

Q: What about the growth (OVCAR-5 ovarian) of the same compound?
A: Its growth is 83.4%.

Q: What about the growth (OVCAR-4 ovarian) of the same compound?
A: Its growth is 11.2%.

Q: And the growth (SK-OV-3 ovarian)?
A: The growth was 100%.

Q: And the growth (IGROV1 ovarian)?
A: The growth was 43.5%.

Q: What about the growth (OVCAR-3 ovarian) of the same compound?
A: The growth was 6.04% (active).

Q: And the growth (HS 578T breast)?
A: Its growth is 82.2%.

Q: What about the growth (T-47D breast) of the same compound?
A: Its growth is 18%.

Q: What about the growth (MDA-MB-435 melanoma) of the same compound?
A: The growth was 77.3%.

Q: And the growth (SW-620 colon)?
A: The growth was 40.9%.

Q: What about the growth (MCF7 breast) of the same compound?
A: Its growth is 10.2%.

Q: And the growth (HCT-116 colon)?
A: Its growth is 11%.

Q: And the growth (HCC-2998 colon)?
A: Its growth is 85.6%.

Q: And the growth (KM12 colon)?
A: The growth was 81.2%.

Q: With `C=CCCC1(C)NC(=O)NC1=O` (centres undefined) as the compound, how does the growth (SR leukemia) read?
A: The growth was 94.4%.

Q: And the growth (RPMI-8226 leukemia)?
A: The growth was 104%.

Q: What about the growth (OVCAR-8 ovarian) of the same compound?
A: The growth was 102%.

Q: And the growth (OVCAR-5 ovarian)?
A: Its growth is 102%.

Q: What about the growth (OVCAR-4 ovarian) of the same compound?
A: The growth was 99.4%.

Q: What about the growth (SK-OV-3 ovarian) of the same compound?
A: The growth was 94.6%.

Q: What about the growth (IGROV1 ovarian) of the same compound?
A: The growth was 115%.

Q: And the growth (OVCAR-3 ovarian)?
A: The growth was 106%.

Q: And the growth (HS 578T breast)?
A: Its growth is 105%.

Q: What about the growth (BT-549 breast) of the same compound?
A: The growth was 100%.

Q: What about the growth (MDA-MB-435 melanoma) of the same compound?
A: The growth was 99.4%.

Q: What about the growth (SW-620 colon) of the same compound?
A: Its growth is 102%.

Q: What about the growth (MCF7 breast) of the same compound?
A: The growth was 92.4%.

Q: And the growth (HCT-116 colon)?
A: The growth was 96.6%.

Q: What about the growth (HCC-2998 colon) of the same compound?
A: The growth was 104%.

Q: With `CC(C)C1=NOC(=O)C1=Cc1cn(-c2ccccc2)nc1-c1cccc([N+](=O)[O-])c1` as the compound, how does the growth (SR leukemia) read?
A: Its growth is -20.9% (active).

Q: What about the growth (RPMI-8226 leukemia) of the same compound?
A: The growth was -26.8% (active).

Q: What about the growth (OVCAR-8 ovarian) of the same compound?
A: Its growth is 58%.

Q: And the growth (OVCAR-5 ovarian)?
A: Its growth is 106%.

Q: And the growth (OVCAR-4 ovarian)?
A: Its growth is 103%.

Q: And the growth (SK-OV-3 ovarian)?
A: The growth was 117%.

Q: What about the growth (IGROV1 ovarian) of the same compound?
A: The growth was 70.4%.

Q: What about the growth (OVCAR-3 ovarian) of the same compound?
A: Its growth is 89.3%.

Q: And the growth (HS 578T breast)?
A: The growth was 29.7%.

Q: And the growth (T-47D breast)?
A: The growth was 84.5%.

Q: What about the growth (BT-549 breast) of the same compound?
A: Its growth is 109%.

Q: And the growth (MDA-MB-435 melanoma)?
A: The growth was 80%.

Q: What about the growth (SW-620 colon) of the same compound?
A: The growth was 57.8%.

Q: What about the growth (HCT-116 colon) of the same compound?
A: The growth was 34.7%.

Q: What about the growth (HCC-2998 colon) of the same compound?
A: The growth was 87.3%.

Q: And the growth (KM12 colon)?
A: The growth was 87%.

Q: How did the growth (SR leukemia) turn out when `COc1ccc(C(=O)CSc2nnc(-c3cc(-c4ccccc4)nc4ccccc34)o2)cc1` was run?
A: Its growth is 96.3%.

Q: And the growth (RPMI-8226 leukemia)?
A: The growth was 121%.

Q: And the growth (OVCAR-8 ovarian)?
A: Its growth is 103%.

Q: And the growth (OVCAR-5 ovarian)?
A: Its growth is 105%.

Q: What about the growth (OVCAR-4 ovarian) of the same compound?
A: The growth was 107%.

Q: And the growth (SK-OV-3 ovarian)?
A: The growth was 119%.

Q: And the growth (IGROV1 ovarian)?
A: Its growth is 102%.

Q: And the growth (OVCAR-3 ovarian)?
A: The growth was 109%.

Q: What about the growth (NCI/ADR-RES ovarian) of the same compound?
A: Its growth is 103%.

Q: And the growth (T-47D breast)?
A: The growth was 108%.

Q: What about the growth (BT-549 breast) of the same compound?
A: The growth was 105%.

Q: What about the growth (MDA-MB-435 melanoma) of the same compound?
A: The growth was 106%.

Q: What about the growth (SW-620 colon) of the same compound?
A: The growth was 107%.

Q: And the growth (MCF7 breast)?
A: Its growth is 103%.

Q: And the growth (HCT-116 colon)?
A: The growth was 101%.

Q: And the growth (HCC-2998 colon)?
A: The growth was 118%.

Q: And the growth (KM12 colon)?
A: Its growth is 105%.
